# Experimental data as given in PubChem BioAssay (NCI).
# Values joined by “and” are separate entries in the source; they are usually repeats but may differ in a detail not shown here. Equal entries are not always repeated. Compounds without any hit were thinned out: in the full panel of roughly 79,000, 15% have a hit. Active and inactive are the calls of the source. Rule as the data show it: active = growth inhibition above about 70%; inactive = the rest.
# Experiment: NCI Yeast Anticancer Drug Screen. Data for the sgs1 mgt1 strain (AID 161);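 also: 0% = growth of cultures given vehicle only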
# Settings: S. cerevisiae sgs1 mgt1 strain, at 50.0 µM, hits give high values
# Outline: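 Read-out: growth inhibition vs vehicle controls. Cells: mutant yeast strain deficient in DNA damage repair.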
row,Compound,growth inhibition
1,NC1(P(=O)(O)O)CCCCC1,-22.4% (inactive)
2,CC([NH-])C[NH-].CC([NH-])C[NH-].[Co].[NH2-].[NH2-] (stereo not given),6.15% (inactive)
3,Cc1cccc(-n2c(C)nc3ccccc3c2=O)c1C,-3.35% (inactive)
4,CN1CCOC(c2ccccc2)c2ccsc2CC1 (stereo not given),35.2% (inactive)
5,Cc1cccc(C)c1N,-9.65% (inactive)
6,O=C(Cc1cccc([N+](=O)[O-])c1)Nc1cccc(S(=O)(=O)F)c1,-20.3% (inactive)
7,O=C1/C(=C\c2cc3ccccc3c3ccccc23)N2CCC1CC2,-12% (inactive)
8,CCCCCC[C@@H](O)[C@@H]1C2=C(C[C@H]([C@H](O)[C@@H]3CC=CC(=O)O3)CC3=C(C(=O)OC3=O)[C@@H]1O)C(=O)OC2=O,26.7% (inactive)
9,CCCO[As](=O)(OCCC)OCCC,5.8% (inactive)
10,COc1ccc(C(=O)Cc2c(C(=O)c3ccccc3)c3ccccc3n2C(=O)c2ccccc2)cc1,-9.5% (inactive)
11,CC(N)Cc1ccc(Cl)cc1 (stereo not given),1.9% (inactive)
12,CCC1CN2CCC3(C(=O)Nc4ccccc43)C2CC1/C(=C/OC)C(=O)OC (stereo not given),7.85% (inactive)
13,CCC[CH2][Sn]([CH2]C)([CH2]C)[CH2]C,35.7% (inactive)
14,C/C(=N\N(C)C)C(CN1CCCCC1)C(c1ccccc1)c1c(O)c2ccccc2oc1=O (stereo not given),-6.15% (inactive)
15,CCCCCCCCCCCCCC[As](=O)(O)O,21.3% (inactive)
16,CN1CCC2=C(c3ccccc3)c3ccccc3C2C1 (stereo not given),13.4% (inactive)
17,[CH3][Sn]1([CH3])[O]C(=O)c2ccccc2C(=O)[O]1,23.6% (inactive)
18,CN1CCc2c([nH]c3ccccc23)C1,20.6% (inactive)
19,Cc1ccc(OP(=O)(Oc2ccc(C)c(C)c2)Oc2ccc(C)c(C)c2)cc1C,-9.15% (inactive)
20,[O-][N+]12CCCCC1C1CC(C2)C2CCCC(c3ccccc3)N2C1 (stereo not given),-22.8% (inactive)

row,Compound,growth inhibition
1,Cc1cccc(NC(=O)CCl)c1,10.8% (inactive)
2,COC(C(=O)C(O)C(C)O)C1Cc2cc3cc(OC4CC(OC(C)=O)C(OC5CC(O)C(OC)C(C)O5)C(C)O4)cc(O)c3c(O)c2C(=O)C1OC1CC(OC2CC(OC3CC(C)(O)C(OC(=O)C(C)C)C(C)O3)C(O)C(C)O2)C(O)C(C)O1 (stereo not given),-24.6% (inactive) and 17.3% (inactive)
3,CCOP(=O)(OCC)/C(C#N)=C/c1cn(C)cn1,-5.95% (inactive)
4,OCN1CCC23c4c5ccc(O)c4OC2C(O)C=CC3C1C5 (stereo not given),3.35% (inactive)
5,C/C=C(\C)C(=O)OC1CCN2CC=C(COC(=O)C(O)(C(C)O)C(C)(C)O)C12 (stereo not given),2.5% (inactive)
6,ClCCN(CCCl)c1ccc(N=Cc2ccccc2)cc1,7.35% (inactive)
7,Cn1c(O)c(C=N)c(=O)n(C)c1=O,-2.6% (inactive)
8,O=P1(C(Cl)Cl)OCCCO1,-2.65% (inactive)
9,CN(C(=O)Oc1ccccc1)c1ccc(S(=O)(=O)F)cc1,98.8% (active)
10,CC(C)=NNC1=NC(CC(C)C)P(=O)(NCCCCNP2(=O)SC(NN=C(C)C)=NC2CC(C)C)S1 (stereo not given),11.1% (inactive)
11,O=C([O-])C(F)(F)F.O=[N+]([O-])O.[Co+3].[NH2-].[NH2-].[NH2-].[NH2-].[NH2-],7.7% (inactive)
12,ClCCN(CCCl)c1ccc(-c2csc(Cc3ccccc3)n2)cc1,-2.7% (inactive)
13,CCOc1ccc2c(N/N=C/c3ccc(N(CCCl)CCCl)cc3)cc(C)nc2c1,97.3% (active)
14,C[CH2][Sn]([CH2]C)([O]c1cccccc1=O)[O]c1cccccc1=O,94.2% (active)
15,COc1cc(C(=O)O)cc(OC)c1OC,-23.1% (inactive)
16,CN(C)/N=C(\CCN1CCCC1)CC(c1ccccc1)c1c(O)c2ccccc2oc1=O (stereo not given),63.1% (inactive)
17,Cn1c(=S)[nH]n(CCOc2ccccc2)c1=S,-5.85% (inactive)
18,CC(C)(NC1=NCCO1)c1ccccc1,-7.65% (inactive)
19,c1cc[c]([Ge]([c]2ccccc2)[c]2ccccc2)cc1.c1cc[c]([Ge]([c]2ccccc2)[c]2ccccc2)cc1,-1.7% (inactive)
20,C/C=C/C=C\C=C/C(O)CC(OP(=O)(O)O)C(C)(O)/C=C/C1CC=CC(=O)O1 (stereo not given),-20.4% (inactive)

# Experiment: NCI Yeast Anticancer Drug Screen. Data for the cln2 rad14 strain (AID 165);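 also: 0% = growth equal to vehicle treated cultures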
# Settings: S. cerevisiae cln2 rad14 strain, at 50.0 µM, hits give high values
# Outline: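 The screen exposed genetically defined yeast (cln2 rad14) to test compounds and scored growth inhibition relative to vehicle-treated controls.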
row,Compound,growth inhibition
1,NC1(P(=O)(O)O)CCCCC1,-52% (inactive)
2,CC([NH-])C[NH-].CC([NH-])C[NH-].[Co].[NH2-].[NH2-] (stereo not given),-41.2% (inactive)
3,Cc1cccc(-n2c(C)nc3ccccc3c2=O)c1C,-2.6% (inactive)
4,CN1CCOC(c2ccccc2)c2ccsc2CC1 (stereo not given),0% (inactive)
5,Cc1cccc(C)c1N,-36.5% (inactive)
6,O=C(Cc1cccc([N+](=O)[O-])c1)Nc1cccc(S(=O)(=O)F)c1,-2.9% (inactive)
7,O=C1/C(=C\c2cc3ccccc3c3ccccc23)N2CCC1CC2,-7.35% (inactive)
8,CCCCCC[C@@H](O)[C@@H]1C2=C(C[C@H]([C@H](O)[C@@H]3CC=CC(=O)O3)CC3=C(C(=O)OC3=O)[C@@H]1O)C(=O)OC2=O,9.5% (inactive)
9,CCCO[As](=O)(OCCC)OCCC,11.8% (inactive)
10,COc1ccc(C(=O)Cc2c(C(=O)c3ccccc3)c3ccccc3n2C(=O)c2ccccc2)cc1,-57.6% (inactive)
11,CC(N)Cc1ccc(Cl)cc1 (stereo not given),-15.6% (inactive)
12,CCC1CN2CCC3(C(=O)Nc4ccccc43)C2CC1/C(=C/OC)C(=O)OC (stereo not given),2.55% (inactive)
13,CCC[CH2][Sn]([CH2]C)([CH2]C)[CH2]C,15.8% (inactive)
14,C/C(=N\N(C)C)C(CN1CCCCC1)C(c1ccccc1)c1c(O)c2ccccc2oc1=O (stereo not given),4.8% (inactive)
15,CCCCCCCCCCCCCC[As](=O)(O)O,1.65% (inactive)
16,CN1CCC2=C(c3ccccc3)c3ccccc3C2C1 (stereo not given),-9.85% (inactive)
17,[CH3][Sn]1([CH3])[O]C(=O)c2ccccc2C(=O)[O]1,-13.4% (inactive)
18,CN1CCc2c([nH]c3ccccc23)C1,17.2% (inactive)
19,Cc1ccc(OP(=O)(Oc2ccc(C)c(C)c2)Oc2ccc(C)c(C)c2)cc1C,-8.95% (inactive)
20,[O-][N+]12CCCCC1C1CC(C2)C2CCCC(c3ccccc3)N2C1 (stereo not given),-34.8% (inactive)

row,Compound,growth inhibition
1,Cc1cccc(NC(=O)CCl)c1,-4.6% (inactive)
2,COC(C(=O)C(O)C(C)O)C1Cc2cc3cc(OC4CC(OC(C)=O)C(OC5CC(O)C(OC)C(C)O5)C(C)O4)cc(O)c3c(O)c2C(=O)C1OC1CC(OC2CC(OC3CC(C)(O)C(OC(=O)C(C)C)C(C)O3)C(O)C(C)O2)C(O)C(C)O1 (stereo not given),52.5% (inactive) and 58% (inactive)
3,CCOP(=O)(OCC)/C(C#N)=C/c1cn(C)cn1,-16.1% (inactive)
4,OCN1CCC23c4c5ccc(O)c4OC2C(O)C=CC3C1C5 (stereo not given),-68.5% (inactive)
5,C/C=C(\C)C(=O)OC1CCN2CC=C(COC(=O)C(O)(C(C)O)C(C)(C)O)C12 (stereo not given),4.85% (inactive)
6,ClCCN(CCCl)c1ccc(N=Cc2ccccc2)cc1,4.3% (inactive)
7,Cn1c(O)c(C=N)c(=O)n(C)c1=O,7.45% (inactive)
8,O=P1(C(Cl)Cl)OCCCO1,-10.2% (inactive)
9,CN(C(=O)Oc1ccccc1)c1ccc(S(=O)(=O)F)cc1,96.4% (active)
10,CC(C)=NNC1=NC(CC(C)C)P(=O)(NCCCCNP2(=O)SC(NN=C(C)C)=NC2CC(C)C)S1 (stereo not given),-18.2% (inactive)
11,O=C([O-])C(F)(F)F.O=[N+]([O-])O.[Co+3].[NH2-].[NH2-].[NH2-].[NH2-].[NH2-],-5.65% (inactive)
12,ClCCN(CCCl)c1ccc(-c2csc(Cc3ccccc3)n2)cc1,-20% (inactive)
13,CCOc1ccc2c(N/N=C/c3ccc(N(CCCl)CCCl)cc3)cc(C)nc2c1,97.8% (active)
14,C[CH2][Sn]([CH2]C)([O]c1cccccc1=O)[O]c1cccccc1=O,-15.6% (inactive)
15,COc1cc(C(=O)O)cc(OC)c1OC,-26.8% (inactive)
16,CN(C)/N=C(\CCN1CCCC1)CC(c1ccccc1)c1c(O)c2ccccc2oc1=O (stereo not given),48% (inactive)
17,Cn1c(=S)[nH]n(CCOc2ccccc2)c1=S,-18.4% (inactive)
18,CC(C)(NC1=NCCO1)c1ccccc1,5.5% (inactive)
19,c1cc[c]([Ge]([c]2ccccc2)[c]2ccccc2)cc1.c1cc[c]([Ge]([c]2ccccc2)[c]2ccccc2)cc1,-4% (inactive)
20,C/C=C/C=C\C=C/C(O)CC(OP(=O)(O)O)C(C)(O)/C=C/C1CC=CC(=O)O1 (stereo not given),8.65% (inactive)
